The results in this text go back to PubChem BioAssay (NCATS).

The target in assay [1] is Calcium and integrin-binding protein 1 (Homo sapiens) (UniProt Q99828). Kind of assay: Primary qHTS for Identification of Calcium Integrin Binding Protein 1 (CIB1) Competitor (AID 1508620).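 Further: GST tagged CIB1 binding a fluorescein labelled alphaIIb integrin peptide tracer; top concentration of the series differs between compounds.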 Put shortly: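 CIB1-GST (1 uM final) and compound incubated 15 min at room temperature before adding FITC-alphaIIb peptide tracer (100 nM final). Competition for binding read by fluorescence polarization (ex 480, em 540) after another 15 min at room temperature.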
Background: Quantitative high-throughput screening tests each substance at several concentrations.

In assay [2] the target is Cytochrome P450 2D6 (Homo sapiens) (UniProt P10635). Description: Cytochrome P450 family 2 subfamily D member 6 (CYP2D6) small molecule antagonists: luciferase biochemical (cell-free) qHTS assay (AID 1645840; active means well fitted curve in the direction sought with a large enough effect in the repeat runs; an effect the other way counts as inactive or inconclusive; further: nearly all actives have a fitted effect of over 55% in size; further: potency means the concentration at half of the fitted maximal effect). Put shortly: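 P450-Glo luminescent screen: recombinant CYP2D6 enzyme–proluciferin substrate mix preincubated with compound 10 min at room temperature, then NADPH regeneration added for 1 h at room temperature. Detection reagent added for 20 min; luciferin light read as relative luminescence units.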

Records with an inconclusive call do not appear. Where a call stands in place of a potency, no number is given. Calls of active or inactive are those of the source. Unless noted, the call rests on the fitted dose curve; in most records, active means well fitted curve in the direction sought with a large enough effect; inconclusive means small, poorly fitted or top-dose-only effect, or another doubt; inactive means no such curve, though single readings can be large; an effect the other way counts as inactive or inconclusive.

Cytochrome P450 2D6 (Homo sapiens), sequence (P10635 whole entry, looked up): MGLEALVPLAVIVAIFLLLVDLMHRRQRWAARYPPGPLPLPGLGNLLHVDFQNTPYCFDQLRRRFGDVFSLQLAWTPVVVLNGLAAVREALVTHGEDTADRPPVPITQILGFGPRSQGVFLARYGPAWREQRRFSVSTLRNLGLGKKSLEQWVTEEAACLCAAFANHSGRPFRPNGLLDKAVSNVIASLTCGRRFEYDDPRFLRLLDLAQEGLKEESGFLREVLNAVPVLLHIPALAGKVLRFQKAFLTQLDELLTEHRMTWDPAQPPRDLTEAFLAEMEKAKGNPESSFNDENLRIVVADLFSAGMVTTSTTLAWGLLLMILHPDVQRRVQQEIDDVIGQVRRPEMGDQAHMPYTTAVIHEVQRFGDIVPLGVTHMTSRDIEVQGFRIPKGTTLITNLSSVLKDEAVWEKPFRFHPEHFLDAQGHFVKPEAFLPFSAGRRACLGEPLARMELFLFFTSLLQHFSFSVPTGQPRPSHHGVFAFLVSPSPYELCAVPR
Calcium and integrin-binding protein 1 (Homo sapiens), sequence (Q99828 whole entry, looked up): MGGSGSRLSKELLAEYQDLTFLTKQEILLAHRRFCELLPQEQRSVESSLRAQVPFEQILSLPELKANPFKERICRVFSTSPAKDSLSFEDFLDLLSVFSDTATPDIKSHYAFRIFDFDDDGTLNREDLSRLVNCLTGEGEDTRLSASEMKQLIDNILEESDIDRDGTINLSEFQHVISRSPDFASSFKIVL

Consider `NC(=O)c1nc(Nc2ccccc2)sc1NC(=O)C1CCCCC1`, for which the Potency entry in assay [1] and in assay [2] was “inactive” each time.

Consider `CCC[C@@]1(CCc2ccccc2)CC(O)=C([C@H](CC)c2cccc(NS(=O)(=O)c3ccc(C(F)(F)F)cn3)c2)C(=O)O1`, for which, in assay [1], the Potency entry was “inactive”. Besides, the Potency in assay [2] is 6.01 µM (active).

As to `FC(F)(F)c1ccc(/C=C/c2nc(COc3ccc(CCCCn4ccnn4)cc3)co2)cc1`, the Potency result in assay [1] and in assay [2] was “inactive” throughout.

`COc1cc(-c2cn(C3CCc4c(F)cccc4N(CC(F)(F)F)C3=O)nn2)ccc1-n1cnc(C)c1` (stereo unspecified): the Potency result in assay [1] is “inactive”. In addition, the Potency in assay [2] was 26.8 µM (active).

As to `CC#C[C@@H](CC(=O)O)c1ccc(OCc2ccc(CN3CCC4(C=Cc5ccccc54)CC3)s2)cc1`, the Potency entry in assay [1] is “inactive”. Also, the Potency in assay [2] is 15.1 µM (active).

For the compound `Cc1cc(C(=O)Nc2cc(Nc3ccc4c(/C=C/c5ccccn5)n[nH]c4c3)ccc2F)n(C)n1`, in assay [1], the Potency entry was “inactive”. Besides, the Potency in assay [2] was 7.56 µM (active).

Consider `Cc1[nH]cnc1C[C@H]1CCc2c(C)c3ccccc3n2C1=O`, for which the Potency entry in assay [1] is “inactive”. Further, the Potency in assay [2] was 0.301 µM (active).

With `Cc1c(C2=CCN(C(=O)N(C)C(C)C)CC2)nnn1-c1cccnc1F`, the Potency entry in assay [1] and in assay [2] was “inactive” throughout.

`O=C(Nc1ccc(N(Cc2ccsc2)C(=O)Cn2nnc3ccccc32)cc1)C1CC1`: the Potency result in assay [1] is “inactive”. The Potency in assay [2] was 4.77 µM (active).

As to `CC(C)Nc1nc(Nc2ccccc2)nc(-c2ccccc2)n1`, the Potency entry in assay [1] and in assay [2] was “inactive” each time.

Take `CC1=C(c2ccc(NC(=O)c3c(F)cccc3F)cc2)CN(c2nccs2)CC1`: the Potency result in assay [1] and in assay [2] was “inactive” in each case.

Consider `Cc1cc(CS(=O)(=O)c2ccccc2)cc(OCc2ccc(CN3CCCC3CO)cc2)c1` (stereo unspecified), for which the Potency entry in assay [1] is “inactive”. Further, in assay [2], the Potency was 0.952 µM (active).

As to `COc1ccccc1S(=O)(=O)Nc1ccc2c(c1)CN(C)C(=O)N2`, the Potency entry in assay [1] and in assay [2] was “inactive” each time.

Regarding `O=C(N[C@H]1CCN(C(=O)c2cc(C(F)(F)F)cc(C(F)(F)F)c2)[C@H](Cc2ccc(Cl)cc2)C1)c1ccnc2ccccc12`, the Potency entry in assay [1] and in assay [2] was “inactive” in each case.

Turning to `CN1CCC(c2cn(C)c3ccc(OS(=O)(=O)c4c(F)cccc4F)cc23)CC1`, the Potency entry in assay [1] was “inactive”. In addition, in assay [2], the Potency is 12 µM (active).

Turning to `O=S(=O)(N[C@H]1CCCC[C@@H]1N1CCOCC1)c1ccc(Cl)cc1`, the Potency entry in assay [1] is “inactive”. For the same compound, the Potency in assay [2] was 5.35 µM (active).

With `Cc1cc(N2CCN(C(=O)Oc3ccc(-c4ccccc4)cn3)CC2)c2ccccc2n1`, the Potency result in assay [1] was “inactive”. Also, in assay [2], the Potency was 15.1 µM (active).

On to `C[C@H](Nc1ncnc2nc[nH]c12)c1cc2cccc(Cl)c2c(=O)n1-c1ccccc1`, for which the Potency result in assay [1] and in assay [2] was “inactive” throughout.

Consider `Fc1ccc(-n2cc(CCCCN3CCC4(CC3)OCc3ccccc34)c3ccccc32)cc1`, for which, in assay [1], the Potency entry was “inactive”. For the same compound, the Potency in assay [2] is 0.601 µM (active).

On to `CC1(C)OC[C@H](NC(=O)Nc2ccc(Br)cc2Br)[C@H](c2ccccc2)O1`, for which the Potency entry in assay [1] and in assay [2] was “inactive” in each case.

For `COc1ccc(Oc2c(Cl)cnn(-c3cc(C)cc(C)c3)c2=O)cc1`, the Potency entry in assay [1] and in assay [2] was “inactive” each time.

In the case of `NCC1CCN(c2nccc(-c3ccc4ccccc4c3)n2)CC1`, in assay [1], the Potency result is “inactive”. Further, in assay [2], the Potency is 9.52 µM (active).

Consider `C[C@H]1CO[C@@H]2Cn3cc(C(=O)NCc4ccc(F)cc4F)c(=O)c(O)c3C(=O)N12`, for which the Potency result in assay [1] and in assay [2] was “inactive” in each case.

In the case of `CN(C)Cc1ccc(-c2cnn3c(-c4cccc(NC(=O)c5cccc(C(F)(F)F)c5)c4)ccnc23)cc1`, the Potency result in assay [1] is “inactive”. Further, the Potency in assay [2] is 13.5 µM (active).

As for `Cc1nc(Nc2ccc(F)cc2)nc(N2CCc3ccccc3C2C)c1C` (stereo unspecified), in assay [1], the Potency entry was “inactive”. Also, in assay [2], the Potency is 7.56 µM (active).

For the compound `CCOC(=O)N1c2ccc(C(F)(F)F)cc2C(N(Cc2cc(C(F)(F)F)cc(C(F)(F)F)c2)C(=O)OC)CC1CC` (stereo unspecified), the Potency entry in assay [1] and in assay [2] was “inactive” in each case.

As to `Cc1c(Cl)cccc1S(=O)(=O)Nc1nc(NCCc2ccccc2)nc2c1CN(Cc1ccccc1)CC2`, the Potency result in assay [1] was “inactive”. Also, the Potency in assay [2] was 4.77 µM (active).

Consider `CCn1c2ccccc2c2cc(Nc3ccnc(NCCCN4CCOCC4)n3)ccc21`, for which the Potency entry in assay [1] and in assay [2] was “inactive” throughout.

For `Nc1ncnc2c1c(-c1ccc(Oc3ccccc3)cc1)nn2[C@@H]1CCCNC1`, the Potency result in assay [1] was “inactive”. Moreover, in assay [2], the Potency was 15.1 µM (active).

Take `COc1ccc(Cl)c(Nc2ncnc3cc(OCC4CCN(C)CC4)c(OC)cc23)c1`: the Potency result in assay [1] and in assay [2] was “inactive” throughout.

`Cc1c(C(=O)NCc2cccnc2)nn(-c2ccc(Cl)cc2Cl)c1-c1ccc(Cl)cc1`: the Potency entry in assay [1] was “inactive”. In assay [2], the Potency is 0.213 µM (active).

Take `CC(C)(C)Sc1c(CC(C)(C)C(=O)O)n(Cc2ccc(Cl)cc2)c2ccc(OCc3ccc4ccccc4n3)cc12`: the Potency result in assay [1] and in assay [2] was “inactive” throughout.

Turning to `CCCCNc1ncc(C(=O)NCc2ccc(-n3ccnc3)cc2)c(NC2CCC(O)CC2)n1` (stereo unspecified), the Potency result in assay [1] was “inactive”. Also, the Potency in assay [2] was 0.674 µM (active).

As to `Cc1nnc(-c2ccc(-c3ccc(C(=O)Nc4ccc(O)c(N5CCN(C)CC5)c4)cc3)c(C)c2)o1`, the Potency result in assay [1] and in assay [2] was “inactive” each time.

As for `Cc1nc(-c2cn3c(n2)-c2ccc(-c4cnn(C(C)(C)C(N)=O)c4)cc2OCC3)n(C(C)C)n1`, the Potency entry in assay [1] and in assay [2] was “inactive” each time.

Consider `O=c1cc(OCc2ccc(F)cc2)ccn1-c1ccc(OCCN2CCCC2)cc1`, for which the Potency entry in assay [1] is “inactive”. The Potency in assay [2] is 16.9 µM (active).

As to `O=C(NCC1(N2CCN(c3ccccc3)CC2)CCOCC1)c1cccnc1Sc1ccccc1`, the Potency entry in assay [1] and in assay [2] was “inactive” in each case.

As to `CC(=O)c1ccc2c(c1)[C@H](NC(=O)c1ccc(F)c(Cl)c1)[C@H](O)C(C)(C)O2`, the Potency entry in assay [1] was “inactive”. Moreover, in assay [2], the Potency is 0.674 µM (active).
